Assay outcomes from PubChem BioAssay.
HER2 expr 66K – Her2 kinase expression inhibition. P04626. SKBR-3 HER2 protein level, AlphaScreen, 18-24 h; stronger effect = lower value. HER2 level % of control, % at 10 µM. hit rate 0.69% among 65,000. AID 645;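 active = HER2 level under 5% of the carrier-only control; inconclusive = no clear call, values can overlap the other calls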;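 note: lower value means stronger loss of Her2 protein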
Target sequence (P04626 whole entry, looked up): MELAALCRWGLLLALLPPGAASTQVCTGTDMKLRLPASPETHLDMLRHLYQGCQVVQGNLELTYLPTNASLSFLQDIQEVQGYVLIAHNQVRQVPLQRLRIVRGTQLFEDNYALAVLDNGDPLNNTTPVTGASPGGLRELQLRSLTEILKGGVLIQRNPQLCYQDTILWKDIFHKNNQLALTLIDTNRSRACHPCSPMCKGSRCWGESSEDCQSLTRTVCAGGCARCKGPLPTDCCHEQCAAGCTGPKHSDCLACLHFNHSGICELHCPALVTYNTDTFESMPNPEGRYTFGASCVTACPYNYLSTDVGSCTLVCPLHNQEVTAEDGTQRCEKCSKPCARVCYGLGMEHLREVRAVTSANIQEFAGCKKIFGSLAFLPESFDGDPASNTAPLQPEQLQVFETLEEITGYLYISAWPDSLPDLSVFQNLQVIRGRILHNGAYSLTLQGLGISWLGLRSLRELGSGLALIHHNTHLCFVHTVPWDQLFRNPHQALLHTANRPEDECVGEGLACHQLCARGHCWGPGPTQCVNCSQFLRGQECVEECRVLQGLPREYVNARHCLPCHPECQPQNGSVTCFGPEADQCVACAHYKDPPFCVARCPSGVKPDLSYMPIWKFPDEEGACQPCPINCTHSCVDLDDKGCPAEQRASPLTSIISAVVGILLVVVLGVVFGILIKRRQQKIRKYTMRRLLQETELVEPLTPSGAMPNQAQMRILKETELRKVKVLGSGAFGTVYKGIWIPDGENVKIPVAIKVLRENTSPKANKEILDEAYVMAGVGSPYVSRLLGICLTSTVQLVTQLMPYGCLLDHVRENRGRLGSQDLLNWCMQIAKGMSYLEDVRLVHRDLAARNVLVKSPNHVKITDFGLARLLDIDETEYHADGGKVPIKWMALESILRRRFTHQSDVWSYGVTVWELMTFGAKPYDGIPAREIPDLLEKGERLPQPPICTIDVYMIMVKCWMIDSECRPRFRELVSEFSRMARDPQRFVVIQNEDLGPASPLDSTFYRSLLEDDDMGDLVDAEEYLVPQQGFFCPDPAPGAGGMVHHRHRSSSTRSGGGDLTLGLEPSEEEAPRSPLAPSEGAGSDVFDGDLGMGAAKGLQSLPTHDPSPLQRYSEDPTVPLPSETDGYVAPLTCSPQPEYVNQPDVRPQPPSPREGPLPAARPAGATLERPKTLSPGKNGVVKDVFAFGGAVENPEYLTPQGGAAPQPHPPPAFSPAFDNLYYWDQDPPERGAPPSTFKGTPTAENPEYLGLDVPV
JNK3 blocker – blocks human JNK3 kinase activity | P53779 | purified JNK3 kinase activity, HTS | inhibition, % at 8 µM | hit rate 0.61% among 60,000; in the data active = inhibition above about 17%
FXIIa mix inh – inhibitors of human coagulation factor XIIa, pooled mixtures. P00748. purified FXIIa, fluorogenic substrate. inhibition, % at 5 µM. hit rate 0.2% among 62,000
M1 antag – M1 muscarinic receptor (rat) antagonism | P08482 | CHO-M1 cells, Fluo-4 calcium, ACh EC80 antagonist mode; stronger effect = lower value | B-score at 10 µM | hit rate 3.4% among 64,000 | AID 628;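 active = calcium fluorescence response, raw or row-and-column corrected B-score, differing from the plate sample mean either way at a set confidence level, mostly lower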
M1 agonist – agonists of M1 muscarinic receptor; B-score at 10 µM; CHO-M1 cells, Fluo-4 calcium fluorescence, agonist mode; stronger effect = higher value; AID 626; hit rate 3% among 64,000;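 active = fluorescence rise, raw or as B-score row- and column-corrected plate score, outside the 99.7% band of its plate's samples, either direction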
FXIa inh mix – blocks human factor XIa in pooled compound mixtures | P03951 | purified FXIa, fluorogenic substrate | inhibition, % at 5 µM | hit rate 0.19% among 62,000;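 note: each value is inhibition by a whole ten-compound pool holding the compound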
M1 ag confirm – rat M1 muscarinic agonism, confirmation; shares compounds with M1 agonist; CHO-M1 cells, Fluo-4 calcium fluorescence, agonist mode; actives lie on both sides; fluorescence change (max-min) at 10 µM; hit rate 19% among 1,700; AID 1488;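 active = fluorescence change differs from the solvent-only DMSO control mean at a set confidence level in both duplicate runs; inconclusive = differs from solvent-only control mean in just one of two runs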;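 note: an EC20 dose of acetylcholine follows compound addition during the same imaging run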
M4 ag counter – activates rat M4 receptor in counter-screen for M1 agonists. CHO M4/Gqi5 cells, Fluo-4 calcium fluorescence, agonist mode; actives lie on both sides. hit rate 9% among 1,700. fluorescence change (max-min) at 10 µM. shares compounds with M1 agonist. AID 1741;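 active = fluorescence change differing from the plate's solvent-only control wells at 99.7% confidence in both duplicates, whether higher or lower; inconclusive = differs from solvent controls in only one of two duplicates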
Hits are given with their value; - = inactive; ? = inconclusive; . = no result shown. Only some compounds are listed: those with a hit (about 6.9% of all), similar ones and a draw of the others. Cut-off read from the data, not from the text of the source, unless noted: active = inhibition above about 20% (passing the limit was not always enough); inactive = the rest.

SMILES	HER2 expr 66K	JNK3 blocker	FXIIa mix inh	M1 antag	M1 agonist	FXIa inh mix	M1 ag confirm	M4 ag counter
CCOC(=O)C(C)Sc1nnc2n1C(C)(C)Cc1ccccc1-2 (stereo not given)	-	-	-	.	.	-	.	.
COc1cc2c(C#N)c(N3CCN(c4ccccc4OC)CC3)nc(N)c2c(N)n1	-4.0	.	-	-	3.44	-	-26.7	-
C/C(NCC(C)(C)CN(C)C)=C(/C#N)C(=O)NCc1ccccc1	-	-	-	-	-	-	.	.
CCc1nn(C(C)C(=O)NCCN2CCN(c3cccc(C)c3C)CC2)c(=O)c2cc3occc3n12 (stereo not given)	-	-	-	-	3.8	-	?	-
O=C(Nc1ccc2c(c1)OCO2)C1CCCN(S(=O)(=O)Cc2ccccc2)C1 (stereo not given)	-	.	-	-2.5	3.9	-	-	-
O=C(Nc1ccccc1)N(C1=NCCC1)c1ccc(OC(F)F)cc1	-	-	-	-	-	-	.	.
Cc1nc2ccccc2c(=O)n1NCc1cc(Br)cs1	-	-	-	-	4.45	-	-	-
CCOc1ccccc1NC(=O)CN(c1ccc(OC)cc1)S(=O)(=O)c1c(C)noc1C	-	-	-	-	-	-	.	.
CC(C)[C@H](NC(=O)OC(C)(C)C)c1nnc(SCC(=O)Nc2ccc(Br)cc2)o1	-	-	-	-	-	-	.	.
CCOC(=O)C(C(=O)Nc1nccs1)C1CCCCC1 (stereo not given)	-	-	-	-	-	-	.	.
Cc1ccc2oc(=O)c3cnn(CC(=O)NC4CCC(C)CC4)c3c2c1 (stereo not given)	-	-	-	-	-	-	.	.
CN(C)c1ccc(C2C3C(=O)NC(=O)C3ON2c2ccc(Cl)cc2)cc1 (stereo not given)	-	-	-	-	-	-	.	.
Cc1c(C(=O)NCCC2=CCCCC2)oc2ccc(S(=O)(=O)N3CCC4(CC3)OCCO4)cc12	-	.	-	-	9	-	-	?
Cn1c(SCC(=O)N2c3ccccc3Sc3ccc(Cl)cc32)nnc1-c1ccco1	-	-	-	-	-	-	.	.
COc1ccccc1CN(Cc1ccco1)S(=O)(=O)c1ccc(-n2cnnn2)c(OC)c1	-	-	-	.	.	-	.	.
CCOC(=O)c1cccc(NC(=O)CSc2nc3cccnc3n2C)c1	-	-	-	-	3.3	-	-	-
C=C1c2cc(OC)ccc2NC(=O)N1CC	-	-	.	-	8.2	.	71	-
CCN=C(NCC)SC1CC(=O)N(c2ccccc2)C1=O (stereo not given)	-	-	-	-	10.1	-	-	-
COCCNc1ncnc2c1cnn2Cc1ccc(Cl)cc1	-	-	-	-	3.13	-	?	-
C=CCn1c(=O)c2ccccc2n2c(SCc3nc(N)nc(Nc4ccccc4C)n3)nnc12	-	-	-	-	3.99	-	?	-
Cc1sc2nc(CSc3nc4ccccc4c(=O)n3CCCN3CCOCC3)[nH]c(=O)c2c1C	-	-	-	-	10.5	-	-	-
COc1ccc(NC(=O)CNS(=O)(=O)c2cccc3nonc23)c(OC)c1	-	.	-	-	-	-	.	.
CC(C)OC(=O)c1cn(-c2ccccc2)nc1-c1ccco1	-	-	-	-	4.4	-	-	-
Oc1ccc2oc3c(c2c1/C=N/n1cnnc1)CCCC3	-	-	-	-	1.3	-	?	-
c1ccc2c(N3CCCCC3)nc(N3CCCCC3)nc2c1	-	-	.	-	-	.	.	.
SMILES	HER2 expr 66K	JNK3 blocker	FXIIa mix inh	M1 antag	M1 agonist	FXIa inh mix	M1 ag confirm	M4 ag counter
CCNc1c2c3c(cccc3n(C)c1=O)C(=O)c1ccccc1-2	-	-	-	-17.3	357	-	3230	2794
CCOc1ccccc1NS(=O)(=O)c1ccc(Br)s1	-	-	-	-	-	-	.	.
O=c1c2ccccc2c(C=NCCO)c(O)n1-c1ccccc1	-	-	-	-	-	-	.	.
COc1ccccc1S(=O)(=O)Cc1ccc(C(=O)N2CCN(c3cccc(Cl)c3)CC2)o1	-	-	-	-	9.48	-	-26.3	-
C=CCn1c(=O)c2ccccc2n2c(SCC(=O)c3ccccc3)nnc12	-	-	-	-	-	-	.	.
Fc1ccc(COc2ccc(/C=N/n3cnnc3)cc2)cc1	.	-	-	-	-	-	.	.
Cc1[nH]nc2c1C1(CCN(C(=O)c3ccccc3)CC1)C(C#N)=C(N)O2	-	-	-	-	22.8	-	-	-
Cc1ccc2[nH]c3c(NCc4ccco4)ncnc3c2c1	-	-	-	-	8.5	-	-	-
COc1ccc(Cl)cc1NC(=O)CN1CCC(n2nnc3cc(F)ccc32)CC1	-	-	-	-	-	-	.	.
C[N+](C)(C)C/C=C1/COCO1	-	-	-	-13.4	48.8	-	437	178
C=CCn1c(=O)c(C(=O)Nc2nnc(C)s2)c(O)c2ccccc21	-	-	-	-	-	-	.	.
COc1cccc(C(=O)OCc2ccccc2C#N)c1O	-	-	-	-	-2.2	-	-27	-79
CC1CCN(c2nc(-c3ccccc3)cc(C(F)(F)F)n2)CC1	-	.	-	-	-	-	.	.
Cc1nc2nc(-c3cccs3)cn2nc1C	-	-	-	-	100	-	1066	1014
N#Cc1nc(COc2ccccc2)oc1N1CCN(c2cccc(Cl)c2)CC1	-	-	-	-	4.1	-	122	?
CCCCCC(=O)Nc1cccc(-c2nc3ncccc3o2)c1	-	-	-	-	3.98	-	-	-
CCOC(=O)c1ccc(NC(=O)Nc2ccc(OC)c(OC)c2)cc1	-	-	-	-	7.3	-	-22	?
CCOC(=O)c1c(NC(=O)CSc2nnc(-c3ccccc3C)n2C)sc(C(C)=O)c1C	-	-	-	-5.2	2.4	-	-	?
O=C(Nc1ccccc1Oc1ccccc1)C1CC1	-	-	-	-	-	-	.	.
CCN(CC)S(=O)(=O)c1ccc(/C(O)=C2/C(=O)C(=O)N(CCOC)C2c2ccccc2)cc1 (stereo not given)	-	-	-	-	33	-	-	-
C=CCOC(=O)c1[nH]c2c(c1C)C(=O)CC(c1cc(OC)c(OC)c(OC)c1)C2 (stereo not given)	-	-	-	-	3.3	-	-	-
COCCNC(=O)c1c(N)n(CCC2=CCCCC2)c2nc3ccccc3nc12	-	-	-	-	6.2	-	-	-
COc1ccc(OC)c(C(=O)CN2CCN(S(=O)(=O)c3ccc(Br)cc3)CC2)c1	-	-	-	-	28	-	-	-
OCCN1CCN(C(c2cccs2)c2ccc3cccnc3c2O)CC1 (stereo not given)	-	-	-	-	-	-	.	.
COc1ccc(NC(=O)CSc2nccc(C)n2)cc1	-	-	-	-	-	-	.	.
O=C(CCCN1C(=O)c2ccccc2C1=O)Nc1ccccc1C(=O)N1CCOCC1	-	-	-	-	2.3	-	-	-
C[C@H](NC(=O)OC(C)(C)C)c1nnc(SCC(=O)c2ccc(Cl)cc2)o1	-	-	-	-	5.5	-	-	-
